# Compound activity deposited in PubChem by several laboratories.
# PERK inhibitor = human PERK inhibition, primary cell-based screen; Q9NZJ5; inhibition, % at 5.6 µM; CHO PERK-DD fusion, SEAP luminescence translation reporter; actives 0.17% (n = 220,000);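 active = inhibition above the mean inhibition of all tested compounds plus 3 SD, set separately per screening campaign, cut at about 2.9% in these data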;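 also: PERK kinase domain activated by AP20187 dimerizer at 100 nM; 0% = DMSO with dimerizer and 100% = rapamycin at 8.4 µM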
# PABP polyA inh = PABP-poly(A) binding inhibition. PABP-poly(A) RNA binding, fluorescence polarization. inhibition, % at 35 µM. actives 1% (n = 290,000);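 also: calls also rest on retests at 20 µM and on dose response follow-up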
# Target sequence (P11940 whole entry, looked up): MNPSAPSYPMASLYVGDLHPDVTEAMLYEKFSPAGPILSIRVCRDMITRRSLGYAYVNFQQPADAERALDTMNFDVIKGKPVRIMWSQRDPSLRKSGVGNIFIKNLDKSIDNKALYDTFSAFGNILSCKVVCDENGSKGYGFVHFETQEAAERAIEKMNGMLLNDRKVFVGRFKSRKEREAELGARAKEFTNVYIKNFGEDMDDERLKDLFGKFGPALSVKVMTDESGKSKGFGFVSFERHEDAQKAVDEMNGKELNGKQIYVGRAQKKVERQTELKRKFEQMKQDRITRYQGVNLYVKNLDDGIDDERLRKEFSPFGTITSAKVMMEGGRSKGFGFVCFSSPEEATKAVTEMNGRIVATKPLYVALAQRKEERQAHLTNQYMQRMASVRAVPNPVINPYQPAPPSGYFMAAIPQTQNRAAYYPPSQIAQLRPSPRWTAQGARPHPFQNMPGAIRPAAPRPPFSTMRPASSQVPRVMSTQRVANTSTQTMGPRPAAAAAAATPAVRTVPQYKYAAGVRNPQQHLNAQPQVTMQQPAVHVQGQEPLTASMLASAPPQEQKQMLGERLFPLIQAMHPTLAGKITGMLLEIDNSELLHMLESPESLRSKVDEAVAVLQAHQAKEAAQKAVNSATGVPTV
# eIF4H FP inh = inhibitors of RNA binding by human eIF4H. inhibition, % at 35 µM. eIF4H fluorescence polarization binding assay. actives 0.94% (n = 290,000);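 also: calls also rest on retests at 20 µM and on dose response follow-up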
# PABP1 MLLE inh = blocks PAM2 peptide binding to the PABP1 MLLE domain; GST-MLLE / FITC-PAM2 fluorescence polarization; inhibition, % at 20 µM; actives 0.36% (n = 360,000); in the data active = inhibition above about 35%, passing the limit was not always enough;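 also: plate controls were DMSO wells with GST-MLLE for no effect and wells lacking GST-MLLE protein for full effect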
# GRK2 aptamer HTS = human GRK2 inhibition via aptamer displacement; AID 488847; inhibition of aptamer binding, % at 10 µM; bead flow cytometry, FAM-aptamer displacement from GRK2; P25098; actives 0.59% (n = 330,000);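 active = inhibition of aptamer binding above 40%, roughly 3 SD of noise, on plates passing a quality check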;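 also: median bead fluorescence of bound FAM aptamer so fluorescent compounds give negative values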
# * marks the source's active call; other numbers are inactive results; ? = inconclusive; nt = not tested or not shown; + = active, no number. Shown are actives, neighbours in structure and some others; about 1.9% of the full set was active somewhere. Unless noted, no rule for the calls is given here.
SMILES,PERK inhibitor,PABP polyA inh,eIF4H FP inh,PABP1 MLLE inh,GRK2 aptamer HTS
COc1ccc(Br)cc1C1Nc2cccc3cccc(c23)N1,nt,61.0*,101.9*,20.0,0.0
COc1ccc(CC2(CO)COc3ccccc3C2=O)cc1 (stereo not given),nt,nt,nt,3.1,0.0
CCC(=NCCc1ccc(OC)c(OC)c1)c1ccccc1O,nt,13.7,7.5,-4.4,0.0
CCc1ccc(NS(=O)(=O)c2ccc3[nH]cc(C(=O)N4CCc5ccccc54)c(=O)c3c2)cc1,0.3,5.4,28.2,-9.4,41.0*
C[C@@H]1O[C@@H](OC[C@H]2O[C@@H](Oc3c(-c4ccc(O)c(O)c4)oc4cc(O)cc(O)c4c3=O)[C@H](O)[C@@H](O)[C@@H]2O)[C@H](O)[C@H](O)[C@H]1O,1.4,18.6*,60.9*,-6.7,10.0
Cc1ccc2c(C)c(C(=O)N3CCCC(C(N)=O)C3)oc2c1C (stereo not given),nt,-4.6,-2.4,1.4,nt
CN(C)CCC#CC(O)(c1ccccc1)c1ccccc1,0.8,75.7*,6.6*,3.9,0.0
Cc1ccc2[nH]c(=O)c(C(c3nnnn3CC3CCCO3)N3CCc4ccccc4C3)cc2c1 (stereo not given),0.1,24.0,-2.7,77.7*,1.0
Cc1ccc(SCc2cc(=O)c3c(=O)n(-c4ccccc4)[nH]c3[nH]2)cc1,1.8,19.2*,92.7,17.3,0.0
CN1CCN(NC(=O)CN2C(=O)S/C(=C\c3c(Cl)cccc3Cl)C2=O)CC1,0.8,-5.3,7.8,41.0*,0.0
O=c1c2c([nH]c3ccccc13)C(=C1CCCC1)CC2,0.2,69.6*,82.3*,4.1,9.0
Cc1cccn2c(=O)c3cc(C(=O)NCc4ccco4)c(=N)n(CCOCCO)c3nc12,0.8,nt,nt,58.4*,0.0
O=C(Nc1cc2nn(-c3ccccc3)nc2cc1Cl)c1ccco1,1.2,57.6*,27.6*,-16.8,0.0
CCc1cc(CC)c(/C=N/NC(N)=O)c(CC)c1/C=N/NC(N)=O,0.9,-12.0,-14.6,1.4,0.0
CN(C)C=NC(=O)c1cn(-c2ccc(F)cc2)c(=O)c2ccccc12,0.2,81.5,9.9*,6.8,0.0
COc1ccc(NC(=O)COC(=O)C2CCN(S(=O)(=O)c3cccs3)CC2)cc1,0.9,-2.2,14.8,3.8,0.0
O=C(O)c1ccc2c(c1)C1C=CCC1C(c1cc3c(cc1Br)OCO3)N2 (stereo not given),0.2,7.6,1.9,15.6,0.0
CC(=O)C(Sc1nccc(-c2cccs2)n1)C(C)=O,0.3,0.6,3.2,36.3*,0.0
Cc1cc(O)ccc1N/C=C1\CCCC1=O,1.0,5.5,81.1*,-19.6,1.0
CCN(C(=O)CCN1C(=O)S/C(=C\c2ccccc2)C1=O)C1CCS(=O)(=O)C1 (stereo not given),nt,0.6,8.3,13.6,5.0
COCCNC(=O)c1cccc(OC2CCN(C(C)COc3ccccc3)CC2)c1 (stereo not given),nt,3.0,-6.9,9.3,0.0
CC(C(=O)N(C)c1ccccc1)N1CCN(C(=O)c2ccccc2)CC1 (stereo not given),nt,-4.9,10.5,6.5,8.0
O=C(CCCCN1CCCCC1)c1ccccc1,nt,nt,nt,0.9,2.0
O=c1cc(O)n(C2CCCCCC2)c(=O)[nH]1,nt,17.3*,55.5,-32.5,4.0
CCOC(=O)c1c(C(C)(C)C)oc2ccc(O)cc12,0.6,-7.4,-6.5,-3.8,2.0
SMILES,PERK inhibitor,PABP polyA inh,eIF4H FP inh,PABP1 MLLE inh,GRK2 aptamer HTS
COc1cc(NC(=O)CCN2CCN(c3ccccc3OC)CC2)cc(OC)c1,nt,nt,nt,-6.0,nt
O=[N+]([O-])c1ccc(NN=C(Oc2ccccc2)c2ccc([N+](=O)[O-])cc2)cc1,nt,nt,nt,-103.1,nt
FC(F)Oc1ccc(NC(=S)NCc2ccccc2)cc1,1.2,26.3,2.5,-24.2,0.0
CN(CC(=O)Nc1ccccc1Cl)C(=O)C1CCN(C(=O)c2ccc(F)cc2)CC1,nt,nt,nt,7.8,0.0
O=C(CN1C(=O)NC2(CCc3ccccc32)C1=O)c1ccc(F)cc1 (stereo not given),nt,nt,nt,-0.4,0.0
O=C(NCCCO)c1ccc2nc(-c3ccco3)c(-c3ccco3)nc2c1,0.3,-1.1,95.6,21.2,nt
O=C(CSc1nccn1Cc1ccccc1)Nc1ccccc1,nt,2.9,-2.0,-4.5,0.0
CCOC(=O)c1cc2c(=O)n3ccccc3nc2n(Cc2ccco2)c1=NC(=O)c1ccccc1OCC,0.1,-6.0,90.0*,-1.1,4.0
CC1(C)OC(=O)C(=C2CCCN2)C(=O)O1,-0.7,59.8*,+,12.2,0.0
Cc1ccc(C2OCC(C)([N+](=O)[O-])CO2)cc1 (stereo not given),nt,nt,nt,16.1,nt
O=C(OCc1cccc([N+](=O)[O-])c1)c1ccc2ccccc2n1,0.5,-6.3,1.1,5.2,4.0
O=[N+]([O-])c1cc2oc3c(c2c(C=NCc2ccccc2)c1O)CCCC3,0.6,+,76.5*,-105.5,7.0
